# Experimental data taken from PubChem BioAssay (Tox21).
# Several values for one entry are separate records, joined by “and”; a condition that tells them apart may be missing. Equal values may be shown once. A structure can be active in one record and inactive in another. Activity calls are given as the source filed them. Entries that show only a call come without a potency. Unless noted, calls come from the whole dose curve.
# Legend:
# [1] = qHTS assay to identify small molecule antagonists of the thyroid receptor (TR) signaling pathway - cell viability counter screen (AID 743064; active = well fitted curve in the direction sought with a large enough effect in the repeat runs; inconclusive = weak or mixed curves; inactive = no such curve, though single readings can be large; an effect the other way counts as inactive or inconclusive; note: nearly all actives have a fitted effect of over 50% in size; note: potency is the fitted concentration of half-maximal effect)
# Outline: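 Fluorescence from CellTiter-Fluor, added after 23.5 h exposure at 37 °C, reported viability of GH3.TRE-Luc cells co-treated with compound and 1 nM T3. Measured in the same wells as the luciferase TR readout.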
# [2] = system: thyroid hormone receptor (rat, GH3 cells); experiment: qHTS assay to identify small molecule agonists of the thyroid receptor (TR) signaling pathway (AID 743066)
# [3] = qHTS assay to identify small molecule antagonists of the estrogen receptor alpha (ER-alpha) signaling pathway - cell viability counter screen (AID 743074);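 note: HEK293 cells carrying ER-alpha-UAS-bla reporter stimulated with 17beta-estradiol; nearly all actives have a fitted effect of over 45% in size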
# [4] = target: Estrogen receptor (Homo sapiens) (UniProt P03372); experiment: qHTS assay to identify small molecule agonists of the estrogen receptor alpha (ER-alpha) signaling pathway (AID 743075); note: potency is the fitted concentration of half-maximal effect
# [5] = target: Estrogen receptor (Homo sapiens) (UniProt P03372); experiment: qHTS assay to identify small molecule agonists of the estrogen receptor alpha (ER-alpha) signaling pathway using the BG1 cell line (AID 743079; active = well fitted curve in the direction sought with a large enough effect in the repeat runs; inconclusive = weak or mixed curves; inactive = no such curve, though single readings can be large; an effect the other way counts as inactive or inconclusive; note: nearly all actives have a fitted effect of over 20% in size; note: potency is the fitted concentration of half-maximal effect); conditions: BG1Luc4E2 cells, ERE-luciferase agonist, 22 h
# [6] = qHTS assay to identify small molecule antagonists of the estrogen receptor alpha (ER-alpha) signaling pathway using the BG1 cell line (AID 743080);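 note: BG1 cells stimulated with 17beta-estradiol alongside compound; nearly all actives have a fitted effect of over 25% in size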; note: potency is the fitted concentration of half-maximal effect
# Outline: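 Seeding, 24 h rest, compound transfer from DMSO, 17beta-estradiol addition, 21.5 h incubation, CellTiter-Fluor (30 min, 37 C), then ONE-Glo (30 min, room temperature): this sequence was run on BG1-Luc-4E2 reporter cells.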
# [7] = qHTS assay to identify small molecule antagonists of the estrogen receptor alpha (ER-alpha) signaling pathway using the BG1 cell line - cell viability counter screen (AID 743081; active = well fitted curve in the direction sought with a large enough effect in the repeat runs; inconclusive = weak or mixed curves; inactive = no such curve, though single readings can be large; an effect the other way counts as inactive or inconclusive;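 note: compound given together with 17beta-estradiol as the ER stimulus; nearly all actives have a fitted effect of over 45% in size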)
# Aromatase (Homo sapiens) = Aromatase (Homo sapiens) (UniProt P11511); experiment: qHTS assay to identify aromatase inhibitors (AID 743083; active = well fitted curve in the direction sought with a large enough effect in the repeat runs; inconclusive = weak or mixed curves; inactive = no such curve, though single readings can be large; an effect the other way counts as inactive or inconclusive; note: nearly all actives have a fitted effect of over 55% in size; note: potency is the fitted concentration of half-maximal effect)
# [8] = target: Estrogen receptor (Homo sapiens) (UniProt P03372); experiment: qHTS assay to identify small molecule antagonists of the estrogen receptor alpha (ER-alpha) signaling pathway (AID 743069; active = well fitted curve in the direction sought with a large enough effect in the signal ratio in the repeat runs, not every such curve was filed as active; inconclusive = weak or mixed curves, or effect the other way; inactive = no such curve, though single readings can be large or run the other way; the % refers to the signal ratio)
# Outline: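 Compound effects are measured against 17beta-estradiol stimulation in HEK293 cells with a UAS-controlled beta-lactamase reporter for ER-alpha. Exposure lasts 18 hr at 37C; LiveBLAzer B/G FRET substrate follows for 2 hr at room temperature.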
# [9] = qHTS assay to identify small molecule antagonists of the thyroid receptor (TR) signaling pathway (AID 743065; active = well fitted curve in the direction sought with a large enough effect in the repeat runs; inconclusive = weak or mixed curves; inactive = no such curve, though single readings can be large; an effect the other way counts as inactive or inconclusive; note: nearly all actives have a fitted effect of over 55% in size; note: potency is the fitted concentration of half-maximal effect)
# Outline: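 Antagonism measured as loss of luciferase signal in GH3 cells stably carrying a TRE-luciferase reporter, co-treated with compound and T3 (1 nM final) for 23.5 h at 37 C. Viability was read in the same well by CellTiter-Fluor.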
# Chain of Aromatase (Homo sapiens) (P11511 whole entry, looked up): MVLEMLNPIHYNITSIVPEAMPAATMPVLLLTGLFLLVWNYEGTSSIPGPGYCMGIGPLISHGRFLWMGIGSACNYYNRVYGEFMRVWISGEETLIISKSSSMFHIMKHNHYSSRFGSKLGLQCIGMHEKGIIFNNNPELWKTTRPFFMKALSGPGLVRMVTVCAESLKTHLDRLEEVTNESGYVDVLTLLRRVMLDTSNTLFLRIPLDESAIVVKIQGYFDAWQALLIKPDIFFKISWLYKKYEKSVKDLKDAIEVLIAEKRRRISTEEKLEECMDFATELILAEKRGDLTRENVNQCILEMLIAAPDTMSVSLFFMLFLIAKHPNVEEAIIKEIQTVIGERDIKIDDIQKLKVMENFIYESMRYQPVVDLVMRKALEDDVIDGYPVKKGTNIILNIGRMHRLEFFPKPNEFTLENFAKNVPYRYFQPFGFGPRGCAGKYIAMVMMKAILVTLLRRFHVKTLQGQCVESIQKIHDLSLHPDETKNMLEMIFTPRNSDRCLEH
# Chain of Estrogen receptor (Homo sapiens) (P03372 whole entry, looked up): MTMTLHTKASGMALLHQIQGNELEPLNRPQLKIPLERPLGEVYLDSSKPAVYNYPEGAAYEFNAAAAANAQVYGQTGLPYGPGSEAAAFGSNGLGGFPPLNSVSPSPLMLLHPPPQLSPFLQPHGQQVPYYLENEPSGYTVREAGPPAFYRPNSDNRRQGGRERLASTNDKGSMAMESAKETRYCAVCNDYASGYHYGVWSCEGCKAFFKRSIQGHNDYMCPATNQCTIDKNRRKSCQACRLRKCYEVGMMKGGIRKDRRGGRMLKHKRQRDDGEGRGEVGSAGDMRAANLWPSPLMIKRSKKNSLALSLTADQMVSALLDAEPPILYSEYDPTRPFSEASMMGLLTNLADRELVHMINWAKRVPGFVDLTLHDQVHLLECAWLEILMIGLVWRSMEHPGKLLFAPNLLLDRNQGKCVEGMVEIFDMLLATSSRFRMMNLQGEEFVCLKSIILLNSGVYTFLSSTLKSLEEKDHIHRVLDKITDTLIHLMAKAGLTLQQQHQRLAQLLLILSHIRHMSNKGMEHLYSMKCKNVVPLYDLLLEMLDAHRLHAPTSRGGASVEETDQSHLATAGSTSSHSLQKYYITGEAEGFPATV
Structure (SMILES),Potency [1],Potency [2],outcome [3],Potency [4],activation ([5]; at 95 µM (top of the series)),Potency [6],Potency [7],Potency (Aromatase (Homo sapiens)),Potency [8],activation ([5]; at 70.3 µM (top of the series)),Potency [9],Potency [5],activation ([5]; at 32.5 µM (top of the series)),activation ([5]; at 260 µM (top of the series))
O=C(O)C(Br)CBr (stereo unspecified),inactive,inactive,inactive,inactive,-6.3% (inactive),inactive,inactive,inactive,–,–,–,–,–,–
CN1C(=S)CN=C(c2ccccc2)c2cc(Cl)ccc21,inactive,inactive,inactive,inactive,–,13.3 µM (active),inactive,inactive,–,–,–,–,–,–
CC1CCCCC1NC(=O)Nc1ccccc1 (stereo unspecified),inactive,inactive,inactive,inactive,–,–,inactive,inactive,inactive,–,–,–,–,–
C(CCOCC1CO1)COCC1CO1 (stereo unspecified),inactive,inactive,–,inactive,–,inactive,inactive,inactive,–,0.112% (inactive),–,–,–,–
CCN(CC)c1nc(C)cc(OP(=S)(OC)OC)n1,–,inactive,inactive,inactive,–,inactive,inactive,–,inactive,4.15% (inactive),61.1 µM (active),–,–,–
Cc1ncsc1CCCl,inactive,inactive,inactive,inactive,–,inactive,–,inactive,inactive,1.72% (inactive),–,–,–,–
Nc1cc2c3c(c1)C(c1ccccc1)=N[C@@H](NC(=O)c1cccnc1)C(=O)N3CC2,inactive,inactive,inactive,inactive,–,–,inactive,inactive,inactive,-22.1% (inactive),–,–,–,–
CC(Oc1ccc(Oc2ncc(C(F)(F)F)cc2Cl)cc1)C(=O)O (stereo unspecified),inactive,inactive,inactive,inactive,–,inactive,inactive,–,–,–,–,–,–,–
CC(=O)CCc1ccc2c(c1)OCO2,inactive,–,inactive,inactive,–,inactive,inactive,inactive,inactive,24.9% (inactive),–,–,–,–
C[C@H]1CCC[C@H](O)CCCCCc2cc(O)cc(O)c2C(=O)O1,inactive and 54.9 µM (active),–,inactive,848 nM [inconclusive] (active) and 175 nM [inconclusive] (active),-52.7% (active),23.7 µM (active),inactive,61.6 µM (active),inactive,-0.266% (active),–,–,–,–
CCOP(=S)(OCC)Oc1ncn(-c2ccccc2)n1,inactive,inactive,inactive,inactive,–,inactive,inactive,inactive,–,–,–,54.5 µM (active),–,–
CCCCc1ccc(O)cc1,–,inactive,inactive,inactive,–,inactive,inactive,–,inactive,12.6% (inactive),inactive,–,–,–
O=C1c2ccccc2C(=O)c2ccccc21,inactive,inactive,inactive,inactive,–,–,–,inactive,inactive,–,–,–,–,–
COC(=O)c1ccccc1S(=O)(=O)NC(=O)Nc1nc(C)cc(C)n1,inactive,inactive,inactive,–,–,–,inactive,inactive,–,–,–,–,–,–
Cc1ccccc1CO[C@@H]1C[C@@]2(C(C)C)CC[C@]1(C)O2,inactive,inactive,inactive,–,–,–,inactive,–,–,–,–,–,–,–
CC(COc1ccc(Oc2ccccc2)cc1)Oc1ccccn1 (stereo unspecified),inactive,inactive,inactive,–,–,–,inactive,inactive,–,–,–,–,–,–
CCC1(c2ccccc2)C(=O)NC(=O)NC1=O,–,inactive,inactive,inactive,-10.3% (inactive),inactive,inactive,inactive,inactive,-1.3% (inactive),inactive,–,–,–
COc1ccc2c(c1OC)CN1CCc3cc4c(cc3C1C2)OCO4 (stereo unspecified),inactive,inactive,inactive,inactive,–,inactive,inactive,inactive,–,–,–,–,-4.85% (inactive),–
CCN(CC)C(=O)[C@@H]1C=C2c3cccc4[nH]cc(c34)C[C@H]2N(C)C1,inactive,inactive,inactive,inactive and 8.49 µM [inconclusive] (active),–,inactive,–,inactive,–,–,–,0.944 µM (active),–,-12% (inactive)
CCCSP(=O)(OCC)Oc1ccc(Br)cc1Cl (stereo unspecified),inactive,inactive,inactive,–,–,–,inactive,–,–,–,–,–,–,–
Cc1coc2c1CCC(C)C2 (stereo unspecified),–,inactive,inactive,inactive,–,inactive,inactive,inactive,inactive,–,inactive,–,–,–

Structure (SMILES),Potency [1],Potency [2],outcome [3],Potency [4],activation ([5]; at 95 µM (top of the series)),Potency [6],Potency [7],Potency (Aromatase (Homo sapiens)),Potency [8],activation ([5]; at 70.3 µM (top of the series)),Potency [9],Potency [5],activation ([5]; at 32.5 µM (top of the series)),activation ([5]; at 260 µM (top of the series))
COC(=O)C(C)Oc1ccc(Oc2ccc(Cl)cc2Cl)cc1 (stereo unspecified),–,inactive,inactive,–,–,–,inactive,inactive,–,–,inactive,–,–,–
O=C(CCCN1CCC(n2c(=O)[nH]c3ccccc32)CC1)c1ccc(F)cc1,–,inactive,inactive,inactive,–,inactive,inactive,inactive,inactive,–,inactive,–,-6.79% (inactive),–
Fc1ccc(C2(Cn3cncn3)OC2c2ccccc2Cl)cc1 (stereo unspecified),–,inactive,inactive,inactive,–,68.6 µM (active),inactive,3.86 µM (active),–,-28.4% (inactive),30.6 µM (active),–,–,–
COc1cc2c(cc1OC)[C@@]13CCN4CC5=CCO[C@H]6CC(=O)N2[C@H]1[C@H]6[C@H]5C[C@H]43,–,inactive,inactive,inactive,–,inactive,inactive,inactive,inactive,-4.94% (inactive),inactive,–,–,–
CC1CCC(=O)O1 (stereo unspecified),–,inactive,inactive,–,–,–,inactive,–,–,–,inactive,–,–,–
C=C(C)CN(CC)c1c([N+](=O)[O-])cc(C(F)(F)F)cc1[N+](=O)[O-],–,inactive,inactive,inactive,–,–,inactive,inactive,inactive,11.3% (inactive),inactive,–,–,–
O=[N+]([O-])c1cccc2cccnc12,–,inactive,inactive,inactive,-10.4% (inactive),inactive,inactive,inactive,inactive,–,inactive,–,–,–
NC1=NC(=O)C(c2ccccc2)O1 (stereo unspecified),–,inactive,inactive,–,–,–,inactive,–,–,–,inactive,–,–,–
CCN(Cc1ccc(Cl)nc1)/C(=C/[N+](=O)[O-])NC,–,inactive,inactive,inactive,–,inactive,inactive,inactive,inactive,1.15% (inactive),inactive,–,–,–
Nc1ccccc1Cl,–,inactive,inactive,inactive,–,inactive,inactive,inactive,inactive,-8.6% (inactive),inactive,–,–,–
ClC(Cl)(Cl)C(Cl)(Cl)Cl,–,inactive,inactive,inactive,-4.65% (inactive),inactive,inactive,inactive,inactive,–,inactive,–,–,–
O=C(Cc1ccccc1)OCc1ccccc1,–,inactive,inactive,inactive,2.04% (inactive),inactive,inactive,inactive,–,–,inactive,–,–,–
CCOP(=S)(OCC)Oc1cc(-c2ccccc2)on1,–,inactive,inactive,inactive,–,–,inactive,inactive,inactive,–,inactive,68.6 µM (active),–,–
O=C(NCO)NCO,–,inactive,inactive,inactive,2.29% (inactive),inactive,inactive,inactive,inactive,–,inactive,–,–,–
N#CC(O)c1ccccc1 (stereo unspecified),–,inactive,inactive,–,–,–,inactive,inactive,–,–,inactive,–,–,–
N#CC(Cl)(Cl)Cl,–,inactive,inactive,inactive,–,inactive,inactive,inactive,inactive,-6.23% (inactive),inactive,–,–,–
CCCCC(=O)Cl,–,inactive,inactive,–,–,–,inactive,–,–,–,inactive,–,–,–
C#C[C@]1(O)C=C[C@H]2[C@@H]3CCC4=CC(=O)CC[C@@H]4[C@H]3CC[C@@]21CC,–,inactive,inactive,535 nM [inconclusive] (active),–,inactive,inactive,inactive,–,–,11.9 µM (active),0.168 µM (active),–,–
Nc1cc(Cl)ccc1O,–,inactive,–,inactive,–,7.45 µM (active),inactive,inactive,inactive,-2.11% (inactive),59.1 µM (active),–,–,–
CC1CN1P(=O)(N1CC1C)N1CC1C (stereo unspecified),–,inactive,inactive,inactive,–,inactive,inactive,inactive,inactive,-10.3% (inactive),inactive,–,–,–
